Our source for the binding signal values is paper PMC11006913.

Holding throughout (test): PBM; 200 nM protein, PBS
Common to all, as to conditions: dsDNA, one strand shown

The target of experiment [1] is PROP1 (Homo sapiens, UniProt O75360 56-141).
The target in experiment [2] is PROP1 (Homo sapiens, UniProt O75360 56-141, R99H).
Experiment [3] concerns the target PROP1 (Homo sapiens, UniProt O75360 56-141, F88S).

Sequence of PROP1 (Homo sapiens, UniProt O75360 56-141, F88S) (O75360 56-141 F88S): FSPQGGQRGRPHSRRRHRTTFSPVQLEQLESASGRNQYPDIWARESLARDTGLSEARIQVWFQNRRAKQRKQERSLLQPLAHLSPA
Sequence of PROP1 (Homo sapiens, UniProt O75360 56-141, R99H) (O75360 56-141 R99H): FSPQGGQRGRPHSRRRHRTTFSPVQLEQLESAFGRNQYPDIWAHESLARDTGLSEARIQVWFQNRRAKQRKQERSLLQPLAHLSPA
Sequence of PROP1 (Homo sapiens, UniProt O75360 56-141) (O75360 56-141): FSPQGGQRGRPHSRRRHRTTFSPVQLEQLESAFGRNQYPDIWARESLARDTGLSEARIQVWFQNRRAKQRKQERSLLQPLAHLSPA

As for CGCGGTCC, the binding signal was 6.77 upbm affinity estimate (log intensity, higher = more binding, comparable within an allelic series) with PROP1 [1]; 6.82 upbm affinity estimate (log intensity, higher = more binding, comparable within an allelic series) with PROP1 [2]; 6.49 upbm affinity estimate (log intensity, higher = more binding, comparable within an allelic series) with PROP1 [3].
As for CTCAGCGC, the binding signal in the experiment with PROP1 [1] is 6.82 upbm affinity estimate (log intensity, higher = more binding, comparable within an allelic series); with PROP1 [2], 6.86 upbm affinity estimate (log intensity, higher = more binding, comparable within an allelic series); in the experiment with PROP1 [3], 6.88 upbm affinity estimate (log intensity, higher = more binding, comparable within an allelic series).
Turning to GGCCACCA, the binding signal was 6.96 upbm affinity estimate (log intensity, higher = more binding, comparable within an allelic series) in the experiment with PROP1 [1]; 6.82 upbm affinity estimate (log intensity, higher = more binding, comparable within an allelic series) in the experiment with PROP1 [2]; 6.75 upbm affinity estimate (log intensity, higher = more binding, comparable within an allelic series) in the experiment with PROP1 [3].
On to AGCCTGGC, for which the binding signal with PROP1 [1] is 6.55 upbm affinity estimate (log intensity, higher = more binding, comparable within an allelic series); in the experiment with PROP1 [2], 6.87 upbm affinity estimate (log intensity, higher = more binding, comparable within an allelic series); in the experiment with PROP1 [3], 6.67 upbm affinity estimate (log intensity, higher = more binding, comparable within an allelic series).
As for GGTAAATA, the binding signal with PROP1 [1] is 8.63 upbm affinity estimate (log intensity, higher = more binding, comparable within an allelic series); with PROP1 [2], 8.23 upbm affinity estimate (log intensity, higher = more binding, comparable within an allelic series); with PROP1 [3] it was 7.4 upbm affinity estimate (log intensity, higher = more binding, comparable within an allelic series).
For TGATTACA, the binding signal is 9.42 upbm affinity estimate (log intensity, higher = more binding, comparable within an allelic series) in the experiment with PROP1 [1]; 8.57 upbm affinity estimate (log intensity, higher = more binding, comparable within an allelic series) with PROP1 [2]; 7.5 upbm affinity estimate (log intensity, higher = more binding, comparable within an allelic series) with PROP1 [3].
TCCAATCA: the binding signal in the experiment with PROP1 [1] is 8.66 upbm affinity estimate (log intensity, higher = more binding, comparable within an allelic series); in the experiment with PROP1 [2], 8.18 upbm affinity estimate (log intensity, higher = more binding, comparable within an allelic series); in the experiment with PROP1 [3] it was 7.02 upbm affinity estimate (log intensity, higher = more binding, comparable within an allelic series).
For the sequence AGCTCCCG, the binding signal with PROP1 [1] is 6.72 upbm affinity estimate (log intensity, higher = more binding, comparable within an allelic series); in the experiment with PROP1 [2], 6.63 upbm affinity estimate (log intensity, higher = more binding, comparable within an allelic series); in the experiment with PROP1 [3], 6.46 upbm affinity estimate (log intensity, higher = more binding, comparable within an allelic series).
As for ATCACTAA, the binding signal with PROP1 [1] was 8.89 upbm affinity estimate (log intensity, higher = more binding, comparable within an allelic series); with PROP1 [2], 8.2 upbm affinity estimate (log intensity, higher = more binding, comparable within an allelic series); with PROP1 [3] it was 7.19 upbm affinity estimate (log intensity, higher = more binding, comparable within an allelic series).
Turning to CCAGGGTC, the binding signal in the experiment with PROP1 [1] is 6.75 upbm affinity estimate (log intensity, higher = more binding, comparable within an allelic series); in the experiment with PROP1 [2], 6.85 upbm affinity estimate (log intensity, higher = more binding, comparable within an allelic series); with PROP1 [3], 6.62 upbm affinity estimate (log intensity, higher = more binding, comparable within an allelic series).
On to GATAGTTA, for which the binding signal is 8.6 upbm affinity estimate (log intensity, higher = more binding, comparable within an allelic series) in the experiment with PROP1 [1]; 8.09 upbm affinity estimate (log intensity, higher = more binding, comparable within an allelic series) with PROP1 [2]; 7.39 upbm affinity estimate (log intensity, higher = more binding, comparable within an allelic series) with PROP1 [3].
With CACGTCGC, the binding signal with PROP1 [1] was 6.91 upbm affinity estimate (log intensity, higher = more binding, comparable within an allelic series); with PROP1 [2] it was 6.79 upbm affinity estimate (log intensity, higher = more binding, comparable within an allelic series); with PROP1 [3] it was 6.8 upbm affinity estimate (log intensity, higher = more binding, comparable within an allelic series).
In the case of CCGAGTTA, the binding signal with PROP1 [1] was 8.19 upbm affinity estimate (log intensity, higher = more binding, comparable within an allelic series); with PROP1 [3], 7.14 upbm affinity estimate (log intensity, higher = more binding, comparable within an allelic series).
On to CACGACGA, for which the binding signal in the experiment with PROP1 [1] was 6.69 upbm affinity estimate (log intensity, higher = more binding, comparable within an allelic series); with PROP1 [2], 6.8 upbm affinity estimate (log intensity, higher = more binding, comparable within an allelic series); with PROP1 [3], 6.95 upbm affinity estimate (log intensity, higher = more binding, comparable within an allelic series).
As for AATCACAT, the binding signal was 9.48 upbm affinity estimate (log intensity, higher = more binding, comparable within an allelic series) in the experiment with PROP1 [1] and 7.46 upbm affinity estimate (log intensity, higher = more binding, comparable within an allelic series) with PROP1 [3].
As to CCCGCGCA, the binding signal was 6.78 upbm affinity estimate (log intensity, higher = more binding, comparable within an allelic series) with PROP1 [1]; 6.9 upbm affinity estimate (log intensity, higher = more binding, comparable within an allelic series) in the experiment with PROP1 [2]; 6.76 upbm affinity estimate (log intensity, higher = more binding, comparable within an allelic series) in the experiment with PROP1 [3].
For GGCTGACC, the binding signal is 6.72 upbm affinity estimate (log intensity, higher = more binding, comparable within an allelic series) with PROP1 [1]; 6.74 upbm affinity estimate (log intensity, higher = more binding, comparable within an allelic series) with PROP1 [2]; 6.56 upbm affinity estimate (log intensity, higher = more binding, comparable within an allelic series) with PROP1 [3].
AACTATAT: the binding signal was 8.71 upbm affinity estimate (log intensity, higher = more binding, comparable within an allelic series) with PROP1 [1] and 7.61 upbm affinity estimate (log intensity, higher = more binding, comparable within an allelic series) with PROP1 [3].
Regarding ATCTTAAC, the binding signal with PROP1 [1] was 8.34 upbm affinity estimate (log intensity, higher = more binding, comparable within an allelic series); with PROP1 [2], 7.85 upbm affinity estimate (log intensity, higher = more binding, comparable within an allelic series); with PROP1 [3], 7.45 upbm affinity estimate (log intensity, higher = more binding, comparable within an allelic series).
As for AAATCATG, the binding signal with PROP1 [1] is 8.42 upbm affinity estimate (log intensity, higher = more binding, comparable within an allelic series); with PROP1 [3], 7.26 upbm affinity estimate (log intensity, higher = more binding, comparable within an allelic series).
With CCTTCGGC, the binding signal was 6.66 upbm affinity estimate (log intensity, higher = more binding, comparable within an allelic series) with PROP1 [1]; 6.64 upbm affinity estimate (log intensity, higher = more binding, comparable within an allelic series) with PROP1 [2]; 6.53 upbm affinity estimate (log intensity, higher = more binding, comparable within an allelic series) with PROP1 [3].
On to GCTCCGCA, for which the binding signal in the experiment with PROP1 [1] was 6.82 upbm affinity estimate (log intensity, higher = more binding, comparable within an allelic series); with PROP1 [2] it was 6.82 upbm affinity estimate (log intensity, higher = more binding, comparable within an allelic series); with PROP1 [3], 6.66 upbm affinity estimate (log intensity, higher = more binding, comparable within an allelic series).
Take ATTATGGG: the binding signal with PROP1 [1] was 9.26 upbm affinity estimate (log intensity, higher = more binding, comparable within an allelic series); with PROP1 [2] it was 8.87 upbm affinity estimate (log intensity, higher = more binding, comparable within an allelic series); with PROP1 [3] it was 7.21 upbm affinity estimate (log intensity, higher = more binding, comparable within an allelic series).
For CTTGGGTC, the binding signal in the experiment with PROP1 [1] is 6.81 upbm affinity estimate (log intensity, higher = more binding, comparable within an allelic series); with PROP1 [2], 6.75 upbm affinity estimate (log intensity, higher = more binding, comparable within an allelic series); with PROP1 [3] it was 6.83 upbm affinity estimate (log intensity, higher = more binding, comparable within an allelic series).
AAGTTAAG: the binding signal with PROP1 [1] is 7.89 upbm affinity estimate (log intensity, higher = more binding, comparable within an allelic series); with PROP1 [3], 7.07 upbm affinity estimate (log intensity, higher = more binding, comparable within an allelic series).
For the sequence GCGGACGC, the binding signal in the experiment with PROP1 [1] was 6.53 upbm affinity estimate (log intensity, higher = more binding, comparable within an allelic series); in the experiment with PROP1 [2] it was 6.66 upbm affinity estimate (log intensity, higher = more binding, comparable within an allelic series); with PROP1 [3], 6.56 upbm affinity estimate (log intensity, higher = more binding, comparable within an allelic series).
Turning to CGCGTCCC, the binding signal with PROP1 [1] is 6.69 upbm affinity estimate (log intensity, higher = more binding, comparable within an allelic series); in the experiment with PROP1 [2], 6.77 upbm affinity estimate (log intensity, higher = more binding, comparable within an allelic series); with PROP1 [3] it was 6.52 upbm affinity estimate (log intensity, higher = more binding, comparable within an allelic series).
CGGCTCCA: the binding signal with PROP1 [1] was 6.66 upbm affinity estimate (log intensity, higher = more binding, comparable within an allelic series); in the experiment with PROP1 [2], 6.76 upbm affinity estimate (log intensity, higher = more binding, comparable within an allelic series); in the experiment with PROP1 [3], 6.74 upbm affinity estimate (log intensity, higher = more binding, comparable within an allelic series).
Turning to CCTGTTAG, the binding signal was 8.32 upbm affinity estimate (log intensity, higher = more binding, comparable within an allelic series) in the experiment with PROP1 [1]; 8.15 upbm affinity estimate (log intensity, higher = more binding, comparable within an allelic series) in the experiment with PROP1 [2]; 7.19 upbm affinity estimate (log intensity, higher = more binding, comparable within an allelic series) in the experiment with PROP1 [3].
For AATCACCT, the binding signal was 8.74 upbm affinity estimate (log intensity, higher = more binding, comparable within an allelic series) with PROP1 [1] and 7.3 upbm affinity estimate (log intensity, higher = more binding, comparable within an allelic series) with PROP1 [3].
For the sequence ATGACCAA, the binding signal in the experiment with PROP1 [1] was 8.15 upbm affinity estimate (log intensity, higher = more binding, comparable within an allelic series); in the experiment with PROP1 [3], 7.17 upbm affinity estimate (log intensity, higher = more binding, comparable within an allelic series).
